Screening results as filed in PubChem BioAssay.
CBX7 inh: blocks human CBX7 binding to H3K27me3 peptide; AID 1224903; normalised signal (fraction of DMSO) (concentration not given with the values); AlphaScreen His6-CBX7 / biotin-H3K27me3 peptide binding; active compounds read low; actives 1.1% (n = 66,000); in the data active = normalised signal below about 0.5
Target sequence (O95931 whole entry, looked up): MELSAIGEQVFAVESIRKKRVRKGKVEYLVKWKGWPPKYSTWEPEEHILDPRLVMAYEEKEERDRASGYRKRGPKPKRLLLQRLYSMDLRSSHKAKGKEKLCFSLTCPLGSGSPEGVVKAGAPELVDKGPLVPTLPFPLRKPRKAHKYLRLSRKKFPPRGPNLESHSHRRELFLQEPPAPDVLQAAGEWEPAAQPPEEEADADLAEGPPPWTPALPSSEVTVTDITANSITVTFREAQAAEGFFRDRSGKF
Of the large screens only hits and unclear results are named; the others gave an inactive call; ! = not active in a repeat. The entries come from a sample that favours hits as a whole.

C1=CC2=C(CO1)OCc1c2[nH]c2ccc3ccccc3c12	CBX7 inh 0.43
CCCC(CCC)C(=O)Nc1c2c(nc3c1CCC3)CCCC2	none
CC(=O)Nc1ccc(Nc2nc(-c3sc(NC(C)=O)nc3C)cs2)cc1	none
COc1ccc(Br)cc1CN1C(=O)c2ccccc2C1C(=O)NCC1CCCO1 (configuration not stated)	none
CCOc1ccc(-n2cnnn2)cc1S(=O)(=O)N1CCOCC1	none
CCOC(=O)c1c(NC(=O)c2cccc(OCC)c2)sc2c1CCCC2	none
CCCCOc1ccc(C(=O)Nc2nnc(C(C)C)s2)cc1	none
CC1CCN(C2CC(=O)N(c3ccc(C(=O)O)cc3)C2=O)CC1 (configuration not stated)	none
Cc1ccc(C(NC(=O)C(C)C)c2cc(Cl)c3cccnc3c2O)cc1 (configuration not stated)	none
COc1ccc(S(=O)(=O)NCCc2c(C)[nH]c3ccc(C)cc23)cc1	CBX7 inh 0.45
COC(CNC(=O)c1ccc2c(c1)N(Cc1ccc(F)cc1)C(=O)c1ccccc1S2(=O)=O)OC	none
COc1ccc(-c2nn(C)c3sc(C(=O)Nc4ccc(C)c(F)c4)cc23)cc1OC	none
COc1ccc(N2C(=O)c3ccc(C(=O)Nc4ccccc4C(=O)O)cc3C2=O)cc1	none
CCOc1ccc2nc(N3CCC(C(=O)NC(C)C)CC3)sc2c1	none
CCOC(=O)N1CCN(C(=O)C2CCCN(c3nc4ccc(OCC)cc4s3)C2)CC1 (configuration not stated)	none
Cc1cc(C)c(NC(=O)Nc2ccccc2)c(Cl)n1	none
CC1CCCCN1S(=O)(=O)c1ccc(C(=O)Nc2nc(-c3ccccn3)cs2)cc1 (configuration not stated)	CBX7 inh 0.19
CCOC(=O)c1cnc2c(OC)cccc2c1NCc1ccccc1OC	none
O=C1c2ccccc2C(Nc2ccc(Br)cc2)N1c1cccnc1 (configuration not stated)	none
CC(C)c1ccc(-n2cnc3cc(C(=O)NCc4ccccn4)ccc32)cc1	none
COc1ccccc1NC(=O)CSc1nccn1-c1cccc(Cl)c1	none
Cc1cccnc1NC(c1ccccc1)c1ccc2cccnc2c1O (configuration not stated)	CBX7 inh 0.032
CCn1cnc2cc(NCc3ccc(C)cc3)ccc21	none
CCOC(=O)c1cnc2ccc(OCC)cc2c1Nc1ccc(CC)cc1	none
O=C(NC1CCCc2ccccc21)c1ccc2c(c1)N(Cc1ccc(F)cc1)C(=O)CS2 (configuration not stated)	none
Cc1nc2c(C(=O)NC3CC3)c[nH]n2c(=O)c1Cc1ccccc1F	none
Cc1ccc(OCCCCc2c(C)n[nH]c2C)c(C(C)(C)C)c1	CBX7 inh 0.42
COCc1nnc(NC(=O)c2ccc(S(=O)(=O)N3CCOCC3)cc2)o1	none
COc1ccc(/C=C/c2cc(C(F)(F)F)[nH]c(=O)n2)c(OC)c1	none
CCCC(=O)NC(c1ccc(OC)cc1)c1cc(Cl)c2cccnc2c1O (configuration not stated)	none
CS(=O)(=O)Nc1ccc(Cl)c2cccnc12	CBX7 inh 0.0026
Cc1ccn2c(NC(=O)c3ccc(F)cc3)c(-c3ccc(F)cc3)nc2c1	none
Cc1ccc(C(NC(=O)CC(C)C)c2ccc3cccnc3c2O)cc1 (configuration not stated)	none
CCN1C(=O)c2ccccc2S(=O)(=O)c2ccc(C(=O)NCCc3ccc(OC)c(OC)c3)cc21	none
O=C1CCc2cc(S(=O)(=O)N3CCC(C(=O)N4CCc5ccccc5C4)CC3)ccc2N1	none
O=C(NCc1ccc(F)cc1)[C@H](Cc1ccccc1)N1Cc2ccccc2C1=O	none
Cc1ccc(C)c(OCCCCCCc2c(C)n[nH]c2C)c1	none
CCOC(=O)c1cnc2ccc(OC)cc2c1Nc1ccc(C)c(C)c1	none
COc1ccc(CSc2cccc3cccnc23)cc1[N+](=O)[O-]	none
O=C(Cn1ccc2ccccc2c1=O)NCC(=O)Nc1cnc2ccccc2c1	none
CCOc1ccc2nc(N3CCCC(C(=O)NCCCN4CCOCC4)C3)sc2c1 (configuration not stated)	none
Cc1c(C(=O)NCc2ccccn2)oc2ccc(S(=O)(=O)N3CCC4(CC3)OCCO4)cc12	CBX7 inh 0.43
Cc1ccc2c(c1)-c1c(cnn1CC(=O)NC1CCCc3ccccc31)CO2 (configuration not stated)	none
Cc1ccccc1OCc1nc(-c2ccncc2)no1	none
COc1ccc(OC)c(CNc2sc3c(c2C(=O)Nc2cc(Cl)ccc2OC)CCC3)c1	none
COc1ccc(NC(=O)c2nn3c(C(F)(F)F)cc(-c4cccs4)nc3c2Cl)cc1OC	none
Cc1nc2ccc(S(=O)(=O)NC(CC(C)C)C(=O)N3CCCCC3)cc2s1 (configuration not stated)	none
Clc1ccc2nc(-c3ccccn3)c(Nc3ccc4c(c3)OCCO4)n2c1	CBX7 inh 0.15
Cc1ccc(-n2nc3c(c2NC(=O)Cc2ccccc2)CS(=O)(=O)C3)cc1	none
CC(NC(=O)Cn1ncc2c1-c1ccccc1OC2)c1ccc2c(c1)OCCO2 (configuration not stated)	none
COc1ccccc1CC(=O)Nc1ccc(-c2noc(-c3ccccc3OC)n2)cc1	none
Cc1onc(-c2ccccc2)c1C(=O)Nc1cccc(OC2CCCC2)c1	none
O=C(NC(c1ccccc1)c1ccccc1)C1CCCN(S(=O)(=O)c2cccc3cccnc23)C1 (configuration not stated)	none
COc1ccc(CCNC(=O)C(=O)c2c(-c3ccccc3)cc3ccccn23)cc1OC	none
CC1(C)CC2CC(C)(CN2c2nc(-c3ccccc3)nc3ccccc23)C1 (configuration not stated)	none
Cc1cccc2nc(-c3ccccn3)c(Nc3ccc4c(c3)OCO4)n12	CBX7 inh 0
CCOc1ccccc1NC(=O)CN(c1ccc(C(C)C)cc1)S(=O)(=O)c1c(C)nn(C)c1C	none
COc1ccc(NC(=O)c2nn(-c3ccccc3OC)c(=O)c3ccccc23)cc1Cl	none
Clc1ccc2nc(-c3ccc(N4CCOCC4)cc3)c(Nc3ccc4c(c3)OCCO4)n2c1	none
COc1ccc(-c2cc(C(=O)Nc3ccc(C)cc3)c3ccccc3n2)cc1	none
CCOc1ccc(C(=O)N(Cc2ccc(CC)cc2)C2CCS(=O)(=O)C2)cc1 (configuration not stated)	none
COc1ccc(OC)c(NC2c3ccccc3C(=O)N2c2ccc(Cl)cn2)c1 (configuration not stated)	CBX7 inh 0.34
Fc1ccccc1-c1nc(NCc2ccccc2Cl)c2ccccc2n1	none
O=C1CCCc2c1[nH]c1ccc(C3CCCCC3)cc21	none
COc1nc(OC)nc(-n2cnc(NC(=O)Nc3ccc(Cl)cc3)n2)n1	CBX7 inh 0.245
Cc1ccn2c(NC(=O)c3ccc(F)cc3)c(-c3ccccc3)nc2c1	none
Clc1ccc(OCc2nc3ccccc3n2CCC2CCCCC2)cc1	none
COc1ccc(Cl)cc1NC(=O)c1c(NCc2sccc2C)sc2c1CCCC2	CBX7 inh 0.39
CC1CCCCC1NC(=O)c1nnc(Cc2ccc(F)cc2)o1 (configuration not stated)	none
COc1ccc2c(c1)c(CC(=O)NC1CC1)c(C)n2C(=O)c1ccc(Cl)cc1	none
CCC1Oc2ccccc2N(CC(=O)NCCCOC)C1=O (configuration not stated)	none
CCOC(=O)c1cnc2ccc(OC)cc2c1Nc1ccc2c(c1)OCCO2	CBX7 inh 0.47
Ic1ccc(-c2csc(Nc3ccc4ccccc4c3)n2)cc1	none
CCN(CC)S(=O)(=O)c1ccc(C(=O)Nc2nnc(C)o2)cc1	CBX7 inh 0.084
Cc1nc(NCCc2ccc3c(c2)OCCO3)c2cc(-c3ccccc3)sc2n1	CBX7 inh 0.36
Cc1ccc(Nc2c(-c3ccc(N4CCOCC4)cc3)nc3sccn23)cc1C	CBX7 inh 0.491
Cc1nn(-c2ccccc2)c(Cl)c1C(=O)Nc1ccc(C)c2cccnc12	none
CCN1CCN(C(=O)Cn2cc(S(=O)(=O)N3CCC(C)CC3)c3ccccc3c2=O)CC1	none
